Molecular target: Insulin-like growth factor 1 receptor (Homo sapiens) (UniProt P08069)
Conditions: at 1 µM

Sequence of Insulin-like growth factor 1 receptor (Homo sapiens) (P08069 31-736 limits assumed): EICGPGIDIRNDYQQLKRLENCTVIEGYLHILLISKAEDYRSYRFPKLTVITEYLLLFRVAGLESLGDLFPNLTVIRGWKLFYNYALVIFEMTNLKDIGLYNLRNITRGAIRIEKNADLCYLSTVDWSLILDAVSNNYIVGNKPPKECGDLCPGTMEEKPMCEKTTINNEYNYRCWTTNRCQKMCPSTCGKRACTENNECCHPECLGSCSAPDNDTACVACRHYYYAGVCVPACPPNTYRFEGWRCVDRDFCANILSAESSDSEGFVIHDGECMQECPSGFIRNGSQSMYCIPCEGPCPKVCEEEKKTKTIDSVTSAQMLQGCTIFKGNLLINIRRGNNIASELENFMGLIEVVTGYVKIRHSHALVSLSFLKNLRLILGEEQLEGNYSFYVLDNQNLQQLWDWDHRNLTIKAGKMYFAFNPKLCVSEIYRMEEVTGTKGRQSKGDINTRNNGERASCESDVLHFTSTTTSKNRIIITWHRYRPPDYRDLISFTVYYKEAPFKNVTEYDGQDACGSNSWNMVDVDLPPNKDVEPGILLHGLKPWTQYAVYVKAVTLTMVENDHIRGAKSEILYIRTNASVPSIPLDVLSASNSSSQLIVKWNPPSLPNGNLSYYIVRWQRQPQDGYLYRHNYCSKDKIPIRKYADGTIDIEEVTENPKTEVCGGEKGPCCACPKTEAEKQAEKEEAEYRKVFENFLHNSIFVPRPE
Sequence of Insulin-like growth factor 1 receptor (Homo sapiens) (P08069 741-1367 limits assumed): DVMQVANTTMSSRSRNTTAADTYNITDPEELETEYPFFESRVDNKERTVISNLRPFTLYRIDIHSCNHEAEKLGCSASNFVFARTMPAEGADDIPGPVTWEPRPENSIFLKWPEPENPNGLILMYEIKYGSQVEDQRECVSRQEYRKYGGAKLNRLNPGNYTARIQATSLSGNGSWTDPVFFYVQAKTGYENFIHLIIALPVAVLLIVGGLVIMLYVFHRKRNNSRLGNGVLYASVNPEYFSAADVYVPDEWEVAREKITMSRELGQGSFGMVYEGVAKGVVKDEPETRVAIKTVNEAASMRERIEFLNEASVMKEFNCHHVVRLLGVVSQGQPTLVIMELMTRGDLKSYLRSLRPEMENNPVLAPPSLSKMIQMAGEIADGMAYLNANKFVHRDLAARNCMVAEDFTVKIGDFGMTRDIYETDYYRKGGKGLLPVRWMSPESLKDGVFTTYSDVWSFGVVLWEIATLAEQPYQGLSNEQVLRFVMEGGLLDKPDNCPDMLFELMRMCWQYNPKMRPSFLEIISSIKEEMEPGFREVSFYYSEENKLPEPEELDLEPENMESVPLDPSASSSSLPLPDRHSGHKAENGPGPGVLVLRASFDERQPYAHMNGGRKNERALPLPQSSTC

Compound | residual activity
O=C(NC(NC(=S)Nc1ccc(F)c([N+](=O)[O-])c1)C(Cl)(Cl)Cl)C(c1ccccc1)c1ccccc1 (configuration not stated) | 76%
CCCCc1c(-c2ccc(OC)cc2)[nH]c2nccnc12 | 109%
CCN1/C(=C/C(C)=O)Sc2ccc(OC)cc21 | 70%
CCCC(=O)Oc1ccc2[nH]c(C(=O)c3cc4ccccc4[nH]3)cc2c1 | 143%
O=C1Nc2ccc(Cl)cc2/C1=C/c1cc(Cl)c(O)c(Cl)c1 | 126%
N#Cc1c(NC(=O)c2cccc3ccccc23)sc2c1CCCC2 | 136%

Molecular target: Insulin-like growth factor 1 receptor (Homo sapiens) (UniProt P08069)
Conditions: at 10 µM

Compound | residual activity
O=c1cc(N2CCNCC2)oc2c(-c3ccccc3)cccc12 | 149%
CC(C)[C@H](CO)Nc1nc(Nc2cc(N)cc(Cl)c2)c2ncn(C(C)C)c2n1 | 92%
O=C1NC(=O)c2c1c1c3ccccc3[nH]c1n1cncc21 | 14%
CN(C)S(=O)(=O)c1ccc2c(c1)/C(=C/c1cc3c([nH]1)CCCC3)C(=O)N2 | 134%
Nc1ncnc2c1c(-c1ccc(Oc3ccccc3)cc1)cn2C1CCCC1 | 119%
CC(C)c1nn(-c2c(Cl)cccc2Cl)c2nc(Cc3ccc(OCCO)cc3)[nH]c(=O)c12 | 103%
O=C1C(Cl)=C(N2C(=O)CCC2=O)C(=O)c2ccccc21 | 130%
N#C/C(=C1/Nc2ccccc2S1)c1ccnc(NCCc2cccnc2)n1 | 72%
O=C(CCCc1ccc(-c2ccccc2F)cc1)Nc1ccc(O)cc1 | 100%
CC(C)(C)n1nc(Cc2cccc3ccccc23)c2c(N)ncnc21 | 96%
c1ccc(-c2cnc(Nc3ccc(OCCN4CCCC4)cc3)s2)cc1 | 108%
Nc1ncnc2c1cnn2-c1ccccc1 | 129%
COc1ccc2c(c1)c(C1=C(c3c[nH]c4ccccc34)C(=O)NC1=O)cn2CCCN(C)C | 104%
CCN(CC)CCNC(=O)c1c(C)[nH]c(/C=C2\C(=O)Nc3ccc(Cl)cc32)c1C | 13%
O=C(c1cc2cc(O)ccc2[nH]1)c1cc2cc(O)ccc2[nH]1 | 63%
COc1cc2nccc(Oc3ccc(NC(=S)NC(=O)c4ccccc4C)cc3)c2cc1OC | 148%
NC(=O)Nc1sc(-c2ccc(F)cc2)cc1C(N)=O | 32%
O=C(NC(NC(=S)Nc1ccc(F)c([N+](=O)[O-])c1)C(Cl)(Cl)Cl)C(c1ccccc1)c1ccccc1 (configuration not stated) | 42%
CCCCc1c(-c2ccc(OC)cc2)[nH]c2nccnc12 | 136%
CCCC(=O)Oc1ccc2[nH]c(C(=O)c3cc4ccccc4[nH]3)cc2c1 | 106%
N#Cc1c(NC(=O)c2cccc3ccccc23)sc2c1CCCC2 | 128%

Reference: ChEMBL document CHEMBL2218924, “A broad activity screen in support of a chemogenomic map for kinase signalling research and drug discovery” (Biochem J, 2013)
